JMJD2A Tudor inh = inhibitors of human JMJD2A Tudor domain; actives 4.4% (n = 390,000); AID 504339; Potency, µM (doses to about 114 µM), hits mostly inhibitors; AlphaScreen JMJD2A-Tudor / H3K4me3 peptide binding; also: nearly all actives have a fitted effect of over 50% in size
BAZ2B inh = BAZ2B (human) inhibition. Q9UIF8. AlphaScreen BAZ2B-H3K14Ac peptide displacement. Potency, µM (top dose mostly 114 µM), hits mostly inhibitors. actives 4.4% (n = 360,000); also: nearly all actives have a fitted effect of over 60% in size
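Compounds, titrated to a top concentration of 110 uM, were incubated 30 min at room temperature with preformed BAZ2B/acetyl-K14 H3 peptide complex (50 nM each). Proximity signal was measured by AlphaScreen after 20 min with beads.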
HP1b chromo inh = blocks HP1-beta chromodomain binding to methylated histone tails; AlphaScreen HP1-beta / biotin-H3K9me3 peptide binding; Potency, µM (top dose mostly 114 µM), most hits filed as inhibitors; actives 0.56% (n = 390,000); AID 540317; also: nearly all actives have a fitted effect of over 70% in size
Target sequence (P83916 whole entry, looked up): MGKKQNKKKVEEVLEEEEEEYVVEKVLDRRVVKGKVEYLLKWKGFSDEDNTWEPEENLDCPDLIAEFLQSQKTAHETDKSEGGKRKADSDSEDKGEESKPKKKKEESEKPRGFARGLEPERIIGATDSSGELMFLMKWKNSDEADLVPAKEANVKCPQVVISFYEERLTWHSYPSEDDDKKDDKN
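Compound inhibition of the preformed complex between 50 nM HP1-beta and 50 nM biotinylated H3K9me3 peptide was read by AlphaScreen. Buffer was PBS pH 7.4 with 0.01% Tween-20. Incubations ran 30 min at room temperature, with 10 ug/mL donor/acceptor beads.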
G9a block = blocks human histone lysine methyltransferase G9a | Q96KQ7 | G9a H3K9 monomethylation, AlphaScreen, 2 h | Potency, µM (doses to about 102 µM), hits mostly inhibitors | actives 8.8% (n = 350,000); also: nearly all actives have a fitted effect of over 75% in size
Target sequence (Q96KQ7 913-1193 limits assumed): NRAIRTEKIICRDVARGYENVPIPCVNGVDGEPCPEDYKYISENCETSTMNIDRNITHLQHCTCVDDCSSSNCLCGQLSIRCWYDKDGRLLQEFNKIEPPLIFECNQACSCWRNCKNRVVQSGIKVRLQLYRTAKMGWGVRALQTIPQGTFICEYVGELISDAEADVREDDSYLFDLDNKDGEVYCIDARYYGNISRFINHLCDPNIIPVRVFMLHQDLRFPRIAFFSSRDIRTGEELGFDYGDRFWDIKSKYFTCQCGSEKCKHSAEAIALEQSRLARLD
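Compounds were preincubated with 20 nM G9a for 15 min, after which biotinylated H3K9 peptide (500 nM) and SAM (20 uM) started a 2 h room-temperature reaction. Monomethylated product was quantified by antibody-based AlphaScreen chemiluminescence.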
TDP1 inh = blocks human tyrosyl-DNA phosphodiesterase 1; actives 0.28% (n = 350,000); recombinant TDP1, AlphaScreen DNA substrate cleavage; Potency, µM (series often up to 130 µM), most hits filed as inhibitors; also: nearly all actives have a fitted effect of over 40% in size
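Signal: AlphaScreen proximity between streptavidin donor and anti-FITC acceptor beads on intact substrate. Reaction: Tdp1 1 nM, substrate 15 nM final, 5 min RT after 15 min compound preincubation.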
Sfp inh = Sfp phosphopantetheinyl transferase inhibition | Q9F4F7 | Biochemical Sfp PPTase activity, qHTS | Potency, µM, most hits filed as inhibitors | actives 3.5% (n = 310,000) | AID 1490;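 also: the enzyme is Sfp with the accession as filed and its product quenches rhodamine fluorescence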
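With Hepes-Na pH 7.6 buffer containing 10 mM MgCl2, Sfp (15 nM) modified BHQ-2-YbbR (12.5 uM) using rhodamine-CoA (5 uM). Two reads 30 minutes apart at 525/598 nm yielded each well's rate.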
Numbers stand for hits; n = inactive; u = inconclusive; x = no result given; [ ] = dose if it differs, or a comment. An excerpt weighted towards active compounds, which were near 12% of everything screened. Calls follow the shape of the dose curve; as a rule, active = well fitted curve in the direction sought with a large enough effect; inconclusive = small, poorly fitted or top-dose-only effect, or another doubt; inactive = no such curve, though single readings can be large; an effect the other way counts as inactive or inconclusive.

SMILES	JMJD2A Tudor inh	BAZ2B inh	HP1b chromo inh	G9a block	TDP1 inh	Sfp inh
CCOC(=O)C1CCN(C(=O)CCc2nnc3ccc(N4CCC(C)CC4)nn23)CC1	u	n	u	n	n	n
CC#CCOC(=O)c1c(C)nc2sc3c(c2c1N)CC[C@@H](O)C3	x	x	x	x	n	n
COc1ccc(CN2CCC(C(=O)Nc3ccc(Oc4cccnc4)cc3)CC2)cc1	n	n	n	35µM	n	n
Cc1ccc(C)c(Nc2c([N+](=O)[O-])cc(C(=O)N3CC(=O)Nc4ccccc43)cc2[N+](=O)[O-])c1	u	25µM	u	18µM	n	n
Cn1c(-c2nc(-c3ccccc3)cs2)nc2ccccc21	x	x	x	x	n	45µM
CN1CCN(CCC(=O)Nc2ccc(F)c(F)c2)CC1	n	u	n	n	n	n
O=C(NC(=S)Nc1ccc(CN2CCOCC2)cc1)c1ccc([N+](=O)[O-])cc1	n	n	n	u	n	50µM
COC(=O)CNC(=O)COC(=O)c1cc(SC)ccc1Cl	n	n	n	n	n	n
Cc1ccc(-c2nc3s/c(=C\c4ccco4)c(=O)n3n2)cc1	50µM	50µM	n	50µM	x	n
O=C1CC2(CCN(C(=O)c3c(F)cccc3Cl)CC2)Oc2ccccc21	n	n	n	n[0.501 µM]	n	x
C=CCn1cnc2c(nnn2-c2ccc(C)c(Cl)c2)c1=O	n	n	n	n	n	n
Cc1cccc(CNC(=O)c2ccc(Cn3c(SCc4ccccc4)nc4cccnc43)cc2)c1	n	n	n	n	n	x
CS(=O)(=O)c1cccc(NC(=O)CSc2nnc3n2CCCCC3)c1	n	n	n	n[2.33 µM]	n	x
CCOC(=O)C1=NN(c2ccc(Cl)cc2)C(=O)C1	n	n	n	n[12.7 µM]	x	n
OC(COc1ccc(Cl)c2ccccc12)CN1CCN(c2ccccn2)CC1 (stereo not given)	u	u	u	n[12.7 µM]	n	79µM
COc1ccc(C(=O)CSc2cc(C)[nH]c(=O)n2)cc1	u	50.1µM	n	u	n	n
COCCCNC(=O)C1CCC(=O)N(c2ccc3c(c2)OCO3)C1c1ccc(OC)cc1 (stereo not given)	n	n	n	n	x	n
O=[N+]([O-])c1ccc(S(=O)(=O)Nc2nnc(C(F)(F)F)s2)cc1	n	n	n	45µM	n	n
O=C1CC(Sc2nnnn2-c2ccccc2)C(=O)N1c1cccc(Cl)c1 (stereo not given)	n	n	n	0.89µM	n	13µM
O=C(Cn1c(=O)n(Cc2ccc(F)cc2)c(=O)c2sc3ccccc3c21)Nc1ccc(F)cc1F	n	n	n	n	n	x
O=C(CN1CCCCCC1)N/N=C/c1cccs1	3.2µM	79µM	n	n	n	n
CCC(C)N(CCNC(=O)c1ccc2c(c1)NC(=O)c1ccccc1S2)C1CCCCC1 (stereo not given)	n	n	n	n	n	n
CCOCCCNC(=O)/C(C#N)=C/c1cc(OC)c(O)c([N+](=O)[O-])c1	n	u	n	50µM	n	n
CC(C)C[C@@H](CNCC(=O)[C@H](C)NC(=O)c1[nH]cnc1C(=O)N[C@@H](C)CN)NC(=O)c1nc[nH]c1C(=O)N[C@@H](CO)C(=O)O	89µM	x	n	x	x	x
COc1ccc(S(=O)(=O)NCC(c2ccco2)N2CCOCC2)cc1OC (stereo not given)	n	n	n	12.6µM	n	x
SMILES	JMJD2A Tudor inh	BAZ2B inh	HP1b chromo inh	G9a block	TDP1 inh	Sfp inh
Cc1ccc(S(=O)(=O)N2CCOCC2)cc1NC(=O)CNC1CCCC1	5µM	n	n	x	n	n
CN(C)Cc1ccccc1-c1ccc2ncnc(NC3CCNCC3)c2c1	x	x	x	x	n	n
Cc1nc(NS(=O)(=O)c2ccc(Br)cc2)c2c3c(sc2n1)CCC3	n	u	n	n[12.7 µM]	n	n
CCOC(=O)c1c(NC(=O)CSc2nc3ccc(OC)cc3[nH]2)sc2c1CC(C)(C)NC2(C)C	u	n	n	50µM	n	x
COC(=O)c1ccc(CSc2nc3ccc(S(N)(=O)=O)cc3[nH]2)cc1	n	u	n	n	n	n
C=CCn1c(N2CCOCC2)nc2c1c(=O)[nH]c(=O)n2C	n	n	n	n	n	n
Cc1ccccc1Nc1c(-c2ccc(N3CCOCC3)cc2)nc2ccc(Br)cn12	u	u	u	7.1µM	n[12.3 µM]	x
Cc1ccccc1/C=N/Nc1ccc(Cl)nn1	n	n	n	10µM	n	n
COc1ccc(Br)c(C(=O)Nc2cc3c(cc2N2CCCC2)n(C)c(=O)c(=O)n3C)c1	n	n	n	u	n	x
COc1ccc(NC(=O)c2c(-c3ccccc3)c(-c3ccccc3)nn(C)c2=O)c(OC)c1	n	n	n	n	n	x
Nc1ccc(S(=O)(=O)c2cc(O)c3ccccc3c2O)cc1	45µM	x	13µM	x	x	x
CCCn1c(-c2ccc(F)cc2)nc2c(NCCN(C)C)nc(C)nc21	x	x	x	x	n	n
O=C(CCCSc1nc2ccccc2[nH]1)N1CCN(c2ccccc2)CC1	n	n	n	45µM	n	n
Cc1ccc(/C=C2\C(=O)NC(=O)N2C)o1	n	n	n	35.5µM	n	39.8µM
OC(COc1ccc2c(c1)OCO2)CN1CCc2ccccc2C1 (stereo not given)	n	u	n	u	n	n
O=C(C1CCC1)N1CCN(S(=O)(=O)c2ccccc2)CC1	n	n	n	n	n	x
COc1cc(C(=S)N2CCCCC2)ccc1OCC(=O)Nc1ccc(F)cc1	n	n	n	u	n	n
COc1ccc2nc(C)cc(SCC(=O)NNC(=O)COc3ccccc3)c2c1	n	n	n	n[0.0925 µM]	n	n
CCC(C)NC(=O)CSc1nc2ccccc2c(=O)n1-c1c(C)n(C)n(-c2ccccc2)c1=O (stereo not given)	n	n	n	n	n	n
N#C/C(C(=O)N1CCOCC1)=c1/s/c(=C\c2ccccn2)c(=O)n1-c1ccccc1	n	n	n	n	n	n
Cc1ccccc1-n1c(SCc2csc(Nc3ccccc3)n2)nnc1-c1cccnc1	u	u	n	25µM	n	n
CCC(=O)Nc1nc(C)c(-c2csc(Nc3ccc(S(=O)(=O)Nc4cc(C)on4)cc3)n2)s1	x	n	x	50.1µM	n	n
COc1ccccc1NS(=O)(=O)c1cc([N+](=O)[O-])ccc1N/N=C/c1c[nH]c2ccccc12	n	u	u	u	n	n
O=C(NCc1ccco1)c1ccc2c(=O)n(CC3CCCO3)c(=S)[nH]c2c1 (stereo not given)	n	n	n	8.91µM	n	n
CCCCc1nc2ccccc2c(NC(=O)CNC(C)(C)C)c1CCC	10µM	50µM	n	8.9µM	n	u

Screening data deposited in PubChem by National Center for Advancing Translational Sciences (NCATS).
